# Measured values as given in PMC7862700, “An all-to-all approach to the identification of sequence-specific readers for epigenetic DNA modifications on cytosine”.
# What was measured:
# Experiment in all cases: DAPPL (digital affinity profiling via proximity ligation, sequencing); 10 mM Tris-HCl pH 7.5, 50 mM NaCl, 1 mM DTT, 4% glycerol, room temperature, 30 min; GST-TFs on glutathione beads, 16-mer random dsDNA library, 0.1% formaldehyde crosslink after washing; high values mean tight binding
# FEV = molecular target: T1, FEV (Homo sapiens, UniProt Q99581 1-238); conditions: protein: recombinant; tags: N-terminal GST; dsDNA, one strand shown
# T1 sequence: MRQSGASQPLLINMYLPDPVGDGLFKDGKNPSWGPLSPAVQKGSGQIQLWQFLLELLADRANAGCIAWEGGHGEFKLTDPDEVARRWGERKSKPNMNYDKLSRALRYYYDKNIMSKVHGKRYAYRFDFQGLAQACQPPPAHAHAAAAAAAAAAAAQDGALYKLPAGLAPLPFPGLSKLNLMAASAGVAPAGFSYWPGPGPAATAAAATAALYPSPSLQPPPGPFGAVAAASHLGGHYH
# Outline: (§1)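 Human transcription factors carrying a GST fusion were produced in yeast, bound to glutathione beads, tagged with DNA barcodes and pooled together with a tag-only sample. Each pool was held with 200 nmole of a random double-stranded 16-mer DNA library in Tris/NaCl/DTT/glycerol buffer for 30 min at room temperature, then washed, crosslinked in 0.1% formaldehyde, proximity-ligated with BsaI/T4 ligase (1 h, 37 °C), PCR-amplified and sequenced on an Illumina NextSeq500. Binding signal is the read frequency of each hexamer for a given factor divided by its frequency in the tag-only sample.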
# ETV5 = ETV5 (Homo sapiens, UniProt P41161 1-510); conditions: protein: recombinant; tags: N-terminal GST; dsDNA, one strand shown
# Outline: as §1
# HSF1 = HSF1 (Homo sapiens, UniProt Q00613 1-529); conditions: protein: recombinant; tags: N-terminal GST; chain copies: 3; dsDNA, one strand shown
# Outline: as §1
# SPIC = molecular target: T2, SPIC (Homo sapiens, UniProt Q8N5J4 1-248); conditions: protein: recombinant; tags: N-terminal GST; dsDNA, one strand shown
# T2 sequence: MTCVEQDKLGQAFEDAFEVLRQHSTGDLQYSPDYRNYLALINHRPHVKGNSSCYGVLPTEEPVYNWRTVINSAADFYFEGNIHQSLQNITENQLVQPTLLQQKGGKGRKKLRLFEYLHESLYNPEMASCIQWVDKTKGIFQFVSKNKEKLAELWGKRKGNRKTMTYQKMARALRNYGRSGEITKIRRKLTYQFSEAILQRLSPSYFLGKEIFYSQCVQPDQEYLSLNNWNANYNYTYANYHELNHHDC
# Outline: as §1
# ELF4 = ELF4 (Homo sapiens, UniProt Q99607 1-663); conditions: protein: recombinant; tags: N-terminal GST; dsDNA, one strand shown
# Outline: as §1
# ELK4 = molecular target: T3, ELK4 (Homo sapiens, UniProt P28324-2 1-405); conditions: protein: recombinant; tags: N-terminal GST; dsDNA, one strand shown
# T3 sequence: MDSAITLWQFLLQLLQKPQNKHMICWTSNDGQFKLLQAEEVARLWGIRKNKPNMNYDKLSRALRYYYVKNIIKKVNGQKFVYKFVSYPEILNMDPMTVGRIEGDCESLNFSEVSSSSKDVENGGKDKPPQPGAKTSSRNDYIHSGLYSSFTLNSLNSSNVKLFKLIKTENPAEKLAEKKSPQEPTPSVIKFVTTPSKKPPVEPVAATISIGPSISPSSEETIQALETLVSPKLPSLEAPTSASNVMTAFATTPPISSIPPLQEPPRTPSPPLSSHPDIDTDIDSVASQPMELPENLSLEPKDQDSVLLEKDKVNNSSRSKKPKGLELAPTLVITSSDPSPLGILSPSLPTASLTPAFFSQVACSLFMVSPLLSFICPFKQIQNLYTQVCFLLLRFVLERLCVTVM
# Outline: as §1
# ETV2 = molecular target: T4, ETV2 (Homo sapiens, UniProt O00321 1-342); conditions: protein: recombinant; tags: N-terminal GST; dsDNA, one strand shown
# T4 sequence: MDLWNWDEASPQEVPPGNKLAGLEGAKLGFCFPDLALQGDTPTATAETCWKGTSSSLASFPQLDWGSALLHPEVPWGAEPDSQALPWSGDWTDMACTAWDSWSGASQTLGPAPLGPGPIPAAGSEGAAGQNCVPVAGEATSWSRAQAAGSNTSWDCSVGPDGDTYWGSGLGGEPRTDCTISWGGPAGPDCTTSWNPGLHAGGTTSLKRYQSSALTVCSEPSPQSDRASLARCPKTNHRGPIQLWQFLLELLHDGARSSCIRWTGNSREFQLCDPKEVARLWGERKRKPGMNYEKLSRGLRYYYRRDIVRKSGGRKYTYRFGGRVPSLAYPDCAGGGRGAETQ
# Outline: as §1
# ELF3 = molecular target: T5, ELF3 (Homo sapiens, UniProt P78545 1-371); conditions: protein: recombinant; tags: N-terminal GST; dsDNA, one strand shown
# T5 sequence: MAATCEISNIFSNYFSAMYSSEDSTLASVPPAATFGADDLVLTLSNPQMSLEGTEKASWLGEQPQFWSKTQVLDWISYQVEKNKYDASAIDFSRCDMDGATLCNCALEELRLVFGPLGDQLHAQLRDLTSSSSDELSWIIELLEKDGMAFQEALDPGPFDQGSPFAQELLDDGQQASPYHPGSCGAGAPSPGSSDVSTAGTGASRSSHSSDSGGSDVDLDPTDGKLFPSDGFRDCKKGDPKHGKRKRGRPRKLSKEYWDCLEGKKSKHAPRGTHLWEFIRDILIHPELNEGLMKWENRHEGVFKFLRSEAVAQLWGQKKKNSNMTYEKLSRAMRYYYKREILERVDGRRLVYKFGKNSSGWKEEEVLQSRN
# Outline: as §1
# CRX = CRX (Homo sapiens, UniProt O43186 1-299); conditions: protein: recombinant; tags: N-terminal GST; dsDNA, one strand shown
# Outline: as §1
# ETV1 = ETV1 (Homo sapiens, UniProt P50549 1-477); conditions: protein: recombinant; tags: N-terminal GST; dsDNA, one strand shown
# Outline: as §1
# ERF = molecular target: T6, ERF (Homo sapiens, UniProt P50548 1-548); conditions: protein: recombinant; tags: N-terminal GST; dsDNA, one strand shown
# T6 sequence: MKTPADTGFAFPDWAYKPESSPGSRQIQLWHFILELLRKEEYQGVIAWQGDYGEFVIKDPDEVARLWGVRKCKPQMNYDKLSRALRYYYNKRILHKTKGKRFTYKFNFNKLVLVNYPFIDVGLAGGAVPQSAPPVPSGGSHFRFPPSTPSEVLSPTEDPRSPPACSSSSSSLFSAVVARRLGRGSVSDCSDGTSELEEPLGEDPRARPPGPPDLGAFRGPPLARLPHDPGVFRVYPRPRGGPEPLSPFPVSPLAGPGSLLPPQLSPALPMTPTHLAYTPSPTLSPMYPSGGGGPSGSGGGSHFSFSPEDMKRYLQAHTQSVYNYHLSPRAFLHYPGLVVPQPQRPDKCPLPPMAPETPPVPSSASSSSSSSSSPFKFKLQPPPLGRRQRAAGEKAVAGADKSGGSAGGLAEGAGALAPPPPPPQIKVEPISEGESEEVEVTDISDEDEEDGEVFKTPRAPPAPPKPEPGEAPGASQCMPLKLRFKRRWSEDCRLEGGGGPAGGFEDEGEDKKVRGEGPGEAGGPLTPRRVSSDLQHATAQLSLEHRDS
# Outline: as §1
# ETV3L = molecular target: T7, ETV3L (Homo sapiens, UniProt Q6ZN32 1-361); conditions: protein: recombinant; tags: N-terminal GST; dsDNA, one strand shown
# T7 sequence: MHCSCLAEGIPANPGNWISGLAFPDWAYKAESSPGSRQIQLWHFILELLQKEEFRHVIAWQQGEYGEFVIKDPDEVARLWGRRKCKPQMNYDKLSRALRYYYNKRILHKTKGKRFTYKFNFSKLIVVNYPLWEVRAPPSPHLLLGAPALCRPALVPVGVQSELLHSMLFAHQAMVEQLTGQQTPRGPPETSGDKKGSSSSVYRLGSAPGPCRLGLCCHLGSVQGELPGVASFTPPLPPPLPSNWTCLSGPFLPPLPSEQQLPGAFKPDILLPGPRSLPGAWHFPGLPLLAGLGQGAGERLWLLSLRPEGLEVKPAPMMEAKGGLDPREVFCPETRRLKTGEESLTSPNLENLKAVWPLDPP
# Outline: as §1
# ETS2 = molecular target: T8, ETS2 (Homo sapiens, UniProt P15036 1-469); conditions: protein: recombinant; tags: N-terminal GST; dsDNA, one strand shown
# T8 sequence: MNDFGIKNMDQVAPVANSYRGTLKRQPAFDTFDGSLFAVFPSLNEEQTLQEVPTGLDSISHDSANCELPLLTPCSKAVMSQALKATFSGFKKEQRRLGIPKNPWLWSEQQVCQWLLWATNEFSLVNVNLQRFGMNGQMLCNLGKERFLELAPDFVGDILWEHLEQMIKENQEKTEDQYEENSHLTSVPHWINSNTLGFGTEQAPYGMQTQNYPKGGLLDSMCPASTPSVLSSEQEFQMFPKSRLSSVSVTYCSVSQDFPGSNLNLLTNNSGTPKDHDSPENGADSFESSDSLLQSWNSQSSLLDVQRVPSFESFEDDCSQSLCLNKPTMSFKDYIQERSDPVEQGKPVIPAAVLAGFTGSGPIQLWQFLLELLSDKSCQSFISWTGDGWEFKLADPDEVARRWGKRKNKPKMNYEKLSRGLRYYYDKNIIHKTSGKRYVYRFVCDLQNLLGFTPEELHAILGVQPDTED
# Outline: as §1
# SPDEF = molecular target: T9, SPDEF (Homo sapiens, UniProt O95238 1-335); conditions: protein: recombinant; tags: N-terminal GST; dsDNA, one strand shown
# T9 sequence: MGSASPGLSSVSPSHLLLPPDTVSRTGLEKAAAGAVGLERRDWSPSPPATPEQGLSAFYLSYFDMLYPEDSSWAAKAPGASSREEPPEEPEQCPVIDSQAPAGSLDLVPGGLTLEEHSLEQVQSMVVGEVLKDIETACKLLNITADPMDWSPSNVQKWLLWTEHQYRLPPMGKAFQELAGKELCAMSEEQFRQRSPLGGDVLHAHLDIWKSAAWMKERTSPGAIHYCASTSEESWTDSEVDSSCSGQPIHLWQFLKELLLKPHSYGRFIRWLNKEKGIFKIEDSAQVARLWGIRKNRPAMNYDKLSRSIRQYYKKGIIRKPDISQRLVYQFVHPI
# Outline: as §1
# ETV7 = molecular target: T10, ETV7 (Homo sapiens, UniProt Q9Y603 1-341); conditions: protein: recombinant; tags: N-terminal GST; dsDNA, one strand shown
# T10 sequence: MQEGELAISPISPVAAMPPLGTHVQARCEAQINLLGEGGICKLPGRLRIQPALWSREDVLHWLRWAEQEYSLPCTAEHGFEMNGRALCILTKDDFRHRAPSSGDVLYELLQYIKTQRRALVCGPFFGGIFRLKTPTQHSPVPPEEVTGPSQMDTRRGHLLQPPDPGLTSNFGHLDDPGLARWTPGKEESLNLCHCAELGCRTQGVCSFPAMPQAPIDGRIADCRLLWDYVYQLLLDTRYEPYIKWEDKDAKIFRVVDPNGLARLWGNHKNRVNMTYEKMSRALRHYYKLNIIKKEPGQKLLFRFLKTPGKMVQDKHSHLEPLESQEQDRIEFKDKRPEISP
# Outline: as §1
# ELF5 = molecular target: T11, ELF5 (Homo sapiens, UniProt Q9UKW6-2 1-255); conditions: protein: recombinant; tags: N-terminal GST; dsDNA, one strand shown
# T11 sequence: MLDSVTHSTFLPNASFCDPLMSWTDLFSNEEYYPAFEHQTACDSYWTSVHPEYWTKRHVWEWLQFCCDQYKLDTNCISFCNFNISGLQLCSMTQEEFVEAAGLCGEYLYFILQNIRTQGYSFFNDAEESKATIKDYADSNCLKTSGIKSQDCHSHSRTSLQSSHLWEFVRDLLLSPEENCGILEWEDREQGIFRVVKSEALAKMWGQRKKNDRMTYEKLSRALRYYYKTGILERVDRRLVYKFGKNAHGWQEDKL
# Outline: as §1
# ETV3 = molecular target: T12, ETV3 (Homo sapiens, UniProt P41162-2 1-143); conditions: protein: recombinant; tags: N-terminal GST; dsDNA, one strand shown
# T12 sequence: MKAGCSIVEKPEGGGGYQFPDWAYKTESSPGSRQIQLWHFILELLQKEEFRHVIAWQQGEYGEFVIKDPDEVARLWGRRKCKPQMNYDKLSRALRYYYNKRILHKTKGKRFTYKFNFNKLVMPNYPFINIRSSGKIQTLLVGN
# Outline: as §1
# ETV6 = ETV6 (Homo sapiens, UniProt P41212 1-452); conditions: protein: recombinant; tags: N-terminal GST; dsDNA, one strand shown
# Outline: as §1
# Chain of HSF1 (Q00613 whole entry): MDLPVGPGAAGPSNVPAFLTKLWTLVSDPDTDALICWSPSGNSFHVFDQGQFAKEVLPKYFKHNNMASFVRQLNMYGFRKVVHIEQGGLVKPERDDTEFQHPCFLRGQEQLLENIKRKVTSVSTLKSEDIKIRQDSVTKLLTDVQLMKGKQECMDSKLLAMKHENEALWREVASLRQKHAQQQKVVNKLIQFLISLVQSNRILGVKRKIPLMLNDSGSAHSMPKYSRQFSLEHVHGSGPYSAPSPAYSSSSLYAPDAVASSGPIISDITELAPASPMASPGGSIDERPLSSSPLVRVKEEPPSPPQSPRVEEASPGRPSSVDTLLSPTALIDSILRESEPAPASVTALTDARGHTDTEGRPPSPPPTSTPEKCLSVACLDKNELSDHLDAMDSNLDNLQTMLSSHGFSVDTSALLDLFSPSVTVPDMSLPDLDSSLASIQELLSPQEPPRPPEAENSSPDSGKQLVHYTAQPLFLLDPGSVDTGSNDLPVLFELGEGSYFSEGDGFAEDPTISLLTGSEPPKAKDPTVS
# Chain of ETV5 (P41161 whole entry): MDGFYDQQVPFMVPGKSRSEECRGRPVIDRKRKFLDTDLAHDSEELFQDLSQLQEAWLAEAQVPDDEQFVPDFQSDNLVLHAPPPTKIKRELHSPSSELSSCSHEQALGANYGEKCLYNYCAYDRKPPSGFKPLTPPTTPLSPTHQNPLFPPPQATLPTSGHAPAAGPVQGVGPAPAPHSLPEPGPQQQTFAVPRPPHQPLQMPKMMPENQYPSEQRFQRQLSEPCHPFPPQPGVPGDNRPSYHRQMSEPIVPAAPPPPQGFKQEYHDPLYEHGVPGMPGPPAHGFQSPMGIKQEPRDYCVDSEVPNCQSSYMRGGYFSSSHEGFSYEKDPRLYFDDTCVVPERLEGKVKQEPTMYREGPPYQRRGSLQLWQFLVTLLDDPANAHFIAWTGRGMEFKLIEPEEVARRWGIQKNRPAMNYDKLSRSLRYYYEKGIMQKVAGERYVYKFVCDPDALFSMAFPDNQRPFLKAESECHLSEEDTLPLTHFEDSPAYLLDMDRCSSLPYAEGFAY
# Chain of ETV1 (P50549 whole entry): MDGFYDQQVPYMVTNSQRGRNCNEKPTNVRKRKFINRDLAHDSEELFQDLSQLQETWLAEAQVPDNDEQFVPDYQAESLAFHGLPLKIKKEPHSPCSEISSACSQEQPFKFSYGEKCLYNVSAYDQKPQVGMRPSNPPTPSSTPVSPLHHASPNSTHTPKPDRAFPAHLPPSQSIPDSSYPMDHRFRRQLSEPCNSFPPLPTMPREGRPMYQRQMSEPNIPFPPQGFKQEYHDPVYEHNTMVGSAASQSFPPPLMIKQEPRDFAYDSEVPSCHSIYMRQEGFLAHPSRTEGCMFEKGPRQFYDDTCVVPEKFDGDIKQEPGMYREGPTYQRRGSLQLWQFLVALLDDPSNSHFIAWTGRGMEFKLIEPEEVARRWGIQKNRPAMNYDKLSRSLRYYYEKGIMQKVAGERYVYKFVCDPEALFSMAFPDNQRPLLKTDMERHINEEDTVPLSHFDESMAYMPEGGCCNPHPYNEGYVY
# Chain of CRX (O43186 whole entry): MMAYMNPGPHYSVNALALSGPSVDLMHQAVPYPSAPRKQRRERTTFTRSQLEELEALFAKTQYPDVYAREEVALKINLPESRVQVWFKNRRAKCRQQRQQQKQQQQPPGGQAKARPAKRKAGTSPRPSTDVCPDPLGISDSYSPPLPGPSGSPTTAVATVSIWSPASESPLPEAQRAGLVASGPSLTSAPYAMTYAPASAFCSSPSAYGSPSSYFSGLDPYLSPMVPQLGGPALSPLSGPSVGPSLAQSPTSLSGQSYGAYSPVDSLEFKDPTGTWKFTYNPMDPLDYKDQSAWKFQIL
# Chain of ETV6 (P41212 whole entry): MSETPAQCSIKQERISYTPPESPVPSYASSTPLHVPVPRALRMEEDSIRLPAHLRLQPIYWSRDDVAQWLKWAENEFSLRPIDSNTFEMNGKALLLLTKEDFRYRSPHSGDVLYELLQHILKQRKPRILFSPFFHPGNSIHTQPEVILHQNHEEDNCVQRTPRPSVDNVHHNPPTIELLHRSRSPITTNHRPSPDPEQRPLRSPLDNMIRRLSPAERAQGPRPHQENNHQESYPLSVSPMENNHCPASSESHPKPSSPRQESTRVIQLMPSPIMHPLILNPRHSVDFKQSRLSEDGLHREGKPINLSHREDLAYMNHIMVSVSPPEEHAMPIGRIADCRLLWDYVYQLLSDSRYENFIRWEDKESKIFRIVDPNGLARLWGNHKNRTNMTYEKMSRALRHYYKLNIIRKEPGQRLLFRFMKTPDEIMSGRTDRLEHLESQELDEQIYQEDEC
# Chain of ELF4 (Q99607 whole entry): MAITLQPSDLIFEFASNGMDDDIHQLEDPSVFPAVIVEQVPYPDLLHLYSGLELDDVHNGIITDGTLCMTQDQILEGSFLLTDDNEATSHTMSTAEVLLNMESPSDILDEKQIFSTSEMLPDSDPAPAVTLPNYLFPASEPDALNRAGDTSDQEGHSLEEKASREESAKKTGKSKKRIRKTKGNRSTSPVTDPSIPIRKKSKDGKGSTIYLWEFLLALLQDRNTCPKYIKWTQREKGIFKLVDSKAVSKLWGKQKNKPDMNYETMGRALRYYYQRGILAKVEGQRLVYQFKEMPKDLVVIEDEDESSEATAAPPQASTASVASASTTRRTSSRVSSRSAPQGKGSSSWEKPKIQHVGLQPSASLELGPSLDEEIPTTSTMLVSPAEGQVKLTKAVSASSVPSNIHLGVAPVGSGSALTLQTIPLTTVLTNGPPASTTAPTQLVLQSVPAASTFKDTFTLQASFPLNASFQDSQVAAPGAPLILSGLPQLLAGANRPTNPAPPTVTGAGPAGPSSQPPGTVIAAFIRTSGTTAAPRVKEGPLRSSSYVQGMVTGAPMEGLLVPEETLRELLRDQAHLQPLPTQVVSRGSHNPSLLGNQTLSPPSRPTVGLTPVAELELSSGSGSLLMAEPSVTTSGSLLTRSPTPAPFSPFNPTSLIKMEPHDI
sequence,measurement,setting,value
TTATCT,binding signal,FEV,"1.24 fold enrichment (6-mer frequency, TF over GST control)"
same,binding signal,ETV5,"1.27 fold enrichment (6-mer frequency, TF over GST control)"
same,binding signal,HSF1,"2.24 fold enrichment (6-mer frequency, TF over GST control)"
same,binding signal,SPIC,"1.25 fold enrichment (6-mer frequency, TF over GST control)"
same,binding signal,ELF4,"1.25 fold enrichment (6-mer frequency, TF over GST control)"
same,binding signal,ELK4,"1.45 fold enrichment (6-mer frequency, TF over GST control)"
same,binding signal,ETV2,"1.2 fold enrichment (6-mer frequency, TF over GST control)"
same,binding signal,ELF3,"1.13 fold enrichment (6-mer frequency, TF over GST control)"
same,binding signal,CRX,"3.25 fold enrichment (6-mer frequency, TF over GST control)"
same,binding signal,ETV1,"1.29 fold enrichment (6-mer frequency, TF over GST control)"
same,binding signal,ERF,"1.23 fold enrichment (6-mer frequency, TF over GST control)"
same,binding signal,ETV3L,"1.44 fold enrichment (6-mer frequency, TF over GST control)"
same,binding signal,ETS2,"1.35 fold enrichment (6-mer frequency, TF over GST control)"
same,binding signal,SPDEF,"1.24 fold enrichment (6-mer frequency, TF over GST control)"
same,binding signal,ETV7,"1.15 fold enrichment (6-mer frequency, TF over GST control)"
same,binding signal,ELF5,"1.22 fold enrichment (6-mer frequency, TF over GST control)"
same,binding signal,ETV3,"1.28 fold enrichment (6-mer frequency, TF over GST control)"
same,binding signal,ETV6,"1.25 fold enrichment (6-mer frequency, TF over GST control)"
